Only some compounds are listed: those with a hit (about 1.1% of all), similar ones and a draw of the others.
HTR5A inv ag: counter-screen for OPRM1-OPRD1 inverse agonists: human HTR5A inverse agonism. HTR5A cell line, luminescence. inhibition, % at 9.3 µM. P47898. 0.083% of 340,000 active; in the data active means inhibition mostly above about 23%, no sharp cut-off; inactive means mostly below about 18%;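 further: 0% = cells with DMSO and 100% = no-cell wells with DMSO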
Target sequence (P47898 whole entry, looked up): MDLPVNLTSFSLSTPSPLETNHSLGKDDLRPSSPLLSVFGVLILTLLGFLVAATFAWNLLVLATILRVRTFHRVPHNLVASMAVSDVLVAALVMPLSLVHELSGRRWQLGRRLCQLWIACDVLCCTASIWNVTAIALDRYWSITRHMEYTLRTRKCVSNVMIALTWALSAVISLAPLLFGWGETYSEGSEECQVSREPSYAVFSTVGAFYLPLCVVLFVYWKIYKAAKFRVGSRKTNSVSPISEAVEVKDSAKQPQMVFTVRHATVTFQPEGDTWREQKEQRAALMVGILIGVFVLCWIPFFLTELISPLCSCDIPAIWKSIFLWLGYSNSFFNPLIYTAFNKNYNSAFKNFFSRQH
OPRM1-OPRD1 inv: inverse agonist of human OPRM1-OPRD1 heterodimerization. 0.21% of 340,000 active. cell-based MOR-DOR heterodimer luminescence, inverse agonism. inhibition, % at 9.3 µM; in the data active means inhibition above about 22%, passing the limit was not always enough;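 further: 0% = cells with DMSO and 100% = wells without cells with DMSO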
HTR5A ag: counter-screen for OPRM1-OPRD1 agonists: human HTR5A agonism; P47898; 0.61% of 340,000 active; HTR5A agonist assay, luminescence, cell-based; activation, % at 9.3 µM; in the data active means activation mostly above about 9.5%, no sharp cut-off; inactive means mostly below about 7.6%;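 further: 0% = cells with vehicle only and 100% = reference agonist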
MOR-DOR ag-1: agonists of human mu-delta opioid receptor heterodimerization; activation, % at 9.3 µM; cells, OPRM1-OPRD1 heterodimerization, luminescence; P35372+P41143; 0.3% of 340,000 active;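 further: 0% = vehicle-treated cells and 100% = reference agonist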
MOR-DOR ag-2: counter-screen for HTR5A agonists: OPRM1-OPRD1 heterodimerization agonism; shares compounds with HTR5A ag; U2OS counter-screen cells, complementation luminescence, 3 h; activation, % at 9.3 µM; 13% of 800 active
HTR5A ag conf: confirmation of human HTR5A agonists. shares compounds with HTR5A ag. activation, % at 9.3 µM. HTR5A agonist cell assay, luminescence. 17% of 800 active; in the data active means activation above about 17%;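 further: 0% = cells with vehicle only and 100% = full reference agonist response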
* = called active by the depositor; nt = not tested or not shown. Unless noted, no stated cut-off is given here; in the data, active means activation above about 18%; inactive means the rest.

SMILES | HTR5A inv ag | OPRM1-OPRD1 inv | HTR5A ag | MOR-DOR ag-1 | MOR-DOR ag-2 | HTR5A ag conf
O=C(NCc1ccc2c(c1)OCO2)c1cc(-c2ccccc2Cl)on1 | -15 | -2 | 0 | 0 | nt | nt
O=C(C[N+]1(CC#Cc2ccccc2)CCOCC1)c1ccccc1 | 10 | 25 | -2 | -5 | nt | nt
CCCCC(=O)Nc1ccc(Br)cc1C(=O)O | 4 | 4 | 3 | -1 | nt | nt
CC(C)(C)c1ccc(C(=O)NN=C2CCCC2)cc1 | -24 | -10 | 15* | 2 | 1 | 1
Nc1ccc(-c2n[nH]c(=O)c3ccccc23)cc1N | -50 | -9 | 21* | 2 | 3 | 14
COc1cc(/C=N/Nc2nc(C)nc3c2cnn3-c2ccccc2)ccc1O | -7 | -24 | 16* | 5 | 2 | 3
O=C(CCN1C(=O)c2ccc(Br)cc2C1=O)NC1CCCCC1 | 16 | 12 | 0 | -2 | nt | nt
Cc1ccc(OCC(=O)N(C)CC(=O)Nc2ccc(Cl)c(C(F)(F)F)c2)c([N+](=O)[O-])n1 | -37 | -6 | 15* | 2 | -3 | -6
CNC(=O)c1sc(-c2cccnc2)nc1C | -50 | 15 | 18* | -3 | 1 | 1
CCCc1c(C(=O)N/N=C/c2cccnc2)nnn1-c1nonc1N | 13 | 8 | -3 | -2 | nt | nt
CN(C)c1ccc(C(=O)Nc2ccc(CN3CCS(=O)(=O)CC3)cc2)cc1 | 16 | 1 | -1 | 0 | nt | nt
Cc1sc2ncnc(NCC(O)c3ccc([N+](=O)[O-])cc3)c2c1C (stereo not drawn) | -6 | -4 | 2 | 1 | nt | nt
O=C(CCCCCn1c(=S)[nH]c2ccc(N3CCOCC3)cc2c1=O)NCc1ccccc1Cl | -12 | -35 | 0 | 7 | nt | nt
Cc1ccccc1OCc1n(CC(=O)OC2CC(C)CCC2C(C)C)c2ccccc2[n+]1C (stereo not drawn) | -51 | -21 | 18* | 4 | 14 | 7
COc1ccc(C(=O)NCC(=O)NCc2ccncc2)cc1 | 3 | 16 | -1 | -3 | nt | nt
CCCCCc1ccc(S(=O)(=O)Nc2cc(C)ccn2)cc1 | -23 | 4 | 17* | -1 | -1 | 2
O=C(NN=C1CCCCCCC1)c1ccc(F)cc1 | -3 | -5 | 1 | 1 | nt | nt
COc1cccc(NC(=S)N2CCCN(Cc3ccc(F)cc3)C2)c1 | -14 | 0 | 33* | 0 | 4 | 26*
Cc1ccc2sc(N(CCCN(C)C)C(=O)CCS(=O)(=O)c3ccccc3)nc2c1C | -57 | -21 | 15* | 4 | 7 | 10
CC(=O)NC(=S)Nc1ccc(NC(=O)COc2ccc(Cl)cc2Cl)cc1 | -33 | -52 | 27* | 8 | 0 | -3
CCC(NC(=O)CN1CCN(C(=O)c2cccs2)CC1)c1ccc(C)cc1 (stereo not drawn) | -12 | 4 | 5 | -1 | nt | nt
O=C(CN1C(=O)CSc2ncccc21)NCCN1CCOCC1 | -48 | 4 | 16* | -1 | 0 | 1
CCC(C)NS(=O)(=O)c1ccc(S(=O)(=O)N(CC(=O)Nc2ccccc2)Cc2ccco2)cc1 (stereo not drawn) | -9 | -4 | 15* | 1 | -1 | 2
COc1ccc(CN2C3CCCC2CC(NC(=O)Nc2cccc(C)c2)C3)cc1 (stereo not drawn) | 17 | 0 | 17* | 0 | 1 | 7
O=C(NCCC(=O)N(CCc1ccccc1)Cc1ccccc1)c1ccc([N+](=O)[O-])cc1 | 1 | -3 | -1 | 1 | nt | nt
SMILES | HTR5A inv ag | OPRM1-OPRD1 inv | HTR5A ag | MOR-DOR ag-1 | MOR-DOR ag-2 | HTR5A ag conf
O=S(=O)(N/N=C\c1ccccc1O)c1ccc(Cl)cc1 | -9 | 8 | 3 | -2 | nt | nt
O=C(CNc1ccccc1Cl)N/N=C1\CCCc2ccccc21 | -10 | -39 | 21* | 8 | 20* | 36*
O=C(N/N=C1\CCCc2ccccc21)c1ccccc1Cl | -22 | 7 | 1 | -1 | nt | nt
CC(=O)C(Sc1nc(N(C)C)nc(N(C)C)n1)C(=O)Nc1ccccc1 (stereo not drawn) | -4 | -5 | -2 | 1 | nt | nt
COc1cc(/C=C2\SC(=O)N(CCN)C2=O)ccc1OS(=O)(=O)c1cc(C)ccc1C | -64 | -42 | 22* | 9 | 19* | 15
O=C(Nc1cc(Cl)cc(Cl)c1)c1ccno1 | 9 | 15 | -2 | -3 | nt | nt
CCSc1ccccc1C(=O)N1CCC2(CC1)CC(=O)c1ccccc1O2 | 6 | 10 | -2 | -2 | nt | nt
COC(=O)C1=C(C)N(Cc2ccccc2)C(=NCc2cc(OC)c(OC)c(OC)c2)N[C@H]1c1ccc(Br)cc1 | -12 | -13 | 14* | 2 | -1 | 0
CC1=NNC(=O)/C1=C\c1cn(-c2ccccc2)nc1-c1cccs1 | -45 | -28 | 17* | 4 | 3 | 2
CC1CCc2c(sc(NC(=O)CCC(=O)O)c2C(=O)NC2CC2)C1 (stereo not drawn) | 8 | 8 | -2 | -1 | nt | nt
NS(=O)(=O)c1ccc(NC(=O)CSc2nc3ccccc3nc2N2CCOCC2)cc1 | -11 | 5 | 4 | -1 | nt | nt
O=C(NNC(=O)c1ccccc1[N+](=O)[O-])c1cccs1 | -8 | 15 | 3 | -3 | nt | nt
O=C1OC(c2ccccc2)(c2ccc(O)cc2)c2ccccc21 (stereo not drawn) | -87 | -3 | 22* | 1 | 2 | 12
COc1ccc(C/C(N)=N/n2cnnc2)cc1Cl | 2 | 6 | -2 | -1 | nt | nt
COc1ccc(S(=O)(=O)Nc2cccc3c2O[C@@H](CN(C)Cc2ccc(C(=O)O)cc2)[C@@H](C)CN([C@H](C)CO)C3=O)cc1 | 23 | 3 | 0 | 0 | nt | nt
CCOc1ccc(C(=O)Nc2ccc(NC(=O)c3ccco3)c(Cl)c2)cc1Br | -83 | -84 | 19* | 16 | 40* | 4
CCc1ccc(NC(=O)Cn2nc(C(F)(F)F)c3c2CCC3)cc1 | -31 | -67 | 20* | 11 | 8 | 7
OCCC1CN(Cc2cccn2-c2ccccn2)CCN1C1CCCCC1 (stereo not drawn) | 0 | 3 | 0 | -1 | nt | nt
C#CC(=O)CC1(CN(Cc2ccccc2)C(=O)OC(C)(C)C)CCCCC1 | -43 | -26 | 17* | 5 | 34* | 15
CCOc1cc(CNCC2CCCN2CC)cc(Cl)c1OC (stereo not drawn) | -53 | 6 | 19* | -1 | 1 | 1
COc1ccc(/C=N/NC(=O)c2ccc(COc3ccccc3Cl)o2)c(OC)c1C | -38 | -62 | 22* | 12 | 8 | 15
C[C@]12C=CC(=O)C=C1CC[C@@H]1[C@@H]2[C@@H](O)C[C@@]2(C)[C@H]1CC[C@]2(O)C(=O)CO | -8 | 8 | 2 | -2 | nt | nt
O=C(N/N=C/c1ccc(O)cc1)c1ccc(COc2cc(Cl)ccc2Cl)o1 | -42 | -40 | 14* | 7 | 41* | 2
O=C(COC(=O)[C@@H]1CCCN1S(=O)(=O)c1ccccc1F)NCc1ccc2c(c1)OCO2 | -44 | 12 | 17* | -3 | 1 | 5
Cn1c(=O)cc(SCC(=O)N2CCN(Cc3ccc4c(c3)OCO4)CC2)c2ccccc21 | 3 | 17 | 18* | -3 | 2 | -2
CCC1CCCCN1CCCNC(=O)CN1C(=O)COc2ccccc21 (stereo not drawn) | 8 | 16 | -2 | -3 | nt | nt
CCOc1ccc(S(=O)(=O)N2CCN(C(=O)c3cc(C4CC4)nn3-c3ccccc3)CC2)cc1 | 2 | -11 | -1 | 2 | nt | nt

Screens as filed in PubChem BioAssay.
